This is a sample that favours compounds with a hit; in the whole collection about 4.7% have one here.
D1 ag: activates the human D1 dopamine receptor; AID 504660; HEK293 T-REx D1 cells, calcium flux, agonist mode; activation, % at 2 µM; P21728; hit rate 1% among 360,000
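Inducible HEK293 T-REx D1 cells, force-coupled to calcium signalling, were plated at 4000 cells/well with tetracycline and held overnight at 30 C. After no-wash calcium dye loading, compound-evoked calcium rise over 180 s flagged agonists.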
D1 antagonist: human D1 dopamine receptor antagonism | P21728 | HEK293 TREx D1 cells, calcium flux, dopamine EC80; active compounds read low | activity change, negative = inhibition, % at 10 µM | hit rate 3.2% among 360,000 | AID 504652; in the data active means activity change below about -30%
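Calcium flux readout: force-coupled, inducible Hek293 Trex D1 line, cells induced overnight at 30 C with tetracycline, dye-loaded 30–90 min at RT. Antagonism scored against EC80 dopamine challenge given 180 s after compound.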
D1 potentiator: human D1 dopamine receptor positive modulation. P21728. HEK293 TREx D1 cells, calcium flux, dopamine EC20 potentiation. potentiation, % at 10 µM. hit rate 0.036% among 360,000. AID 504651; in the data active means potentiation above about 30%
TRHR ag: activates the human TRH receptor; P34981; TRHR cells, calcium flux fluo-8, FDSS agonist mode; activation, % at 2 µM; hit rate 0.18% among 360,000; AID 493084
Target sequence (P34981 whole entry, looked up): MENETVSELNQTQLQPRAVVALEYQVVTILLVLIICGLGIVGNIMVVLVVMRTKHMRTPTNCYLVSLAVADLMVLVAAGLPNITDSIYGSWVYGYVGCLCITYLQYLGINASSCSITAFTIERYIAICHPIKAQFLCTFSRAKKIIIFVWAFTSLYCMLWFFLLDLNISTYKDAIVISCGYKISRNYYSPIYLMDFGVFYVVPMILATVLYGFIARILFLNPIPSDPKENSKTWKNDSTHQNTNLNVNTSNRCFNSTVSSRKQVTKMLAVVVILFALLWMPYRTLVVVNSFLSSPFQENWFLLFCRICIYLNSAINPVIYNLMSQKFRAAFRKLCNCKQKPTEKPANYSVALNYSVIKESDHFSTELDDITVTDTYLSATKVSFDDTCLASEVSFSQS
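TRHR-expressing cells, plated overnight in medium with 10% serum, were loaded with fluo-8 calcium dye at room temperature. After a 10 s baseline, library compound was pin-added and calcium release was recorded kinetically (ex 480/em 530) as agonist response.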
TRHR enhancer: TRH receptor (human) allosteric enhancement | enhancement, % at 2 µM | TRHR cells, fluo-8 calcium fluorescence, EC20 TRH enhancement | P34981 | AID 493056 | hit rate 0.66% among 360,000; in the data active means enhancement above about 30%
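TRHR-expressing cells loaded with fluo-8 calcium dye were read kinetically (ex 480/em 530) during compound addition, then stimulated with an EC20 of TRH (10 nM final). Enhancement of the Gq-mediated intracellular calcium response was scored.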
Hits are given with their value. Unless noted, no stated cut-off is given here; in the data, active means activation above about 30%; inactive means the rest.

Results for Cc1ccc(C(=O)NCc2ccc3c(c2)CCO3)cc1C ?
D1 ag: inactive; D1 antagonist: -48.3; D1 potentiator: inactive; TRHR ag: inactive; TRHR enhancer: inactive

How did COc1ccc(OCC(=O)OCc2cc(=O)n3nc(C4CCCCC4)sc3n2)cc1 do in these assays?
D1 ag: inactive; D1 antagonist: inactive; D1 potentiator: inactive; TRHR ag: inactive; TRHR enhancer: inactive

What do the screens show for `CC1CCN(C(=O)c2ccccc2SCC(=O)NCC2CCCCC2)CC1`?
D1 ag: inactive; D1 antagonist: inactive; D1 potentiator: inactive; TRHR ag: inactive; TRHR enhancer: inactive

What do the screens show for `CCc1ccc(C2C(C(=O)Nc3ccc(Cl)cc3)=C(C)Nc3ncnn32)cc1` (stereo unspecified)?
D1 ag: inactive; D1 antagonist: inactive; D1 potentiator: inactive; TRHR ag: inactive; TRHR enhancer: inactive

What do the screens show for `Cc1ccc(CNC(=O)c2ccc(N3CCC4(CC3)CC(c3ccccc3)=NO4)c(NC(=O)c3ccc(Cl)c([N+](=O)[O-])c3)c2)cc1`?
D1 ag: inactive; D1 antagonist: inactive; D1 potentiator: inactive; TRHR ag: inactive; TRHR enhancer: inactive

What do the screens show for `CCOc1ccc(NC(=O)Cn2sc3nc(C)cc(C)c3c2=O)cc1`?
D1 ag: inactive; D1 antagonist: inactive; D1 potentiator: inactive; TRHR ag: inactive; TRHR enhancer: inactive

Results for O=C(NCCc1ccccn1)c1cccc(S(=O)(=O)N2CCc3ccccc32)c1 ?
D1 ag: inactive; D1 antagonist: -36; D1 potentiator: inactive; TRHR ag: inactive; TRHR enhancer: inactive

What do the screens show for `Cc1ccc(CSC(Nc2ccc(F)cc2)=C(C#N)C#N)cc1`?
D1 ag: inactive; D1 antagonist: -36; D1 potentiator: inactive; TRHR ag: inactive; TRHR enhancer: inactive

Results for COc1ccc(C(c2sc3nc(C)nn3c2O)N2CCC(O)CC2)cc1OC (stereo unspecified) ?
D1 ag: inactive; D1 antagonist: inactive; D1 potentiator: inactive; TRHR ag: inactive; TRHR enhancer: inactive

How did CCOC(=O)c1sc2cc([N+](=O)[O-])cc(SCC(C)C)c2c1N do in these assays?
D1 ag: 55; D1 antagonist: inactive; D1 potentiator: inactive; TRHR ag: inactive; TRHR enhancer: inactive

How did CC1CCN(C2CCN(C(=O)c3ccccc3F)CC2)CC1 do in these assays?
D1 ag: inactive; D1 antagonist: -81.9; D1 potentiator: inactive; TRHR ag: inactive; TRHR enhancer: inactive

Results for Cc1cc(N2CCN(S(=O)(=O)c3ccccc3)CC2)c2ccccc2n1 ?
D1 ag: inactive; D1 antagonist: -35; D1 potentiator: inactive; TRHR ag: inactive; TRHR enhancer: inactive

How did Cc1nnc2ccc(-c3cccc(NS(=O)(=O)c4ccccc4Cl)c3)nn12 do in these assays?
D1 ag: inactive; D1 antagonist: inactive; D1 potentiator: inactive; TRHR ag: inactive; TRHR enhancer: 36.3

How did C=CCn1cc([N+](=O)[O-])nc1C do in these assays?
D1 ag: inactive; D1 antagonist: -31.0; D1 potentiator: inactive; TRHR ag: inactive; TRHR enhancer: inactive

Results for N=C1C(c2ccccc2)=C(O)CN1CCO ?
D1 ag: inactive; D1 antagonist: -30.2; D1 potentiator: inactive; TRHR ag: inactive; TRHR enhancer: inactive

What do the screens show for `Nc1c(-c2n[nH]c(=S)n2-c2ccc(Cl)cc2Cl)cnn1-c1ccccc1`?
D1 ag: inactive; D1 antagonist: inactive; D1 potentiator: inactive; TRHR ag: inactive; TRHR enhancer: inactive

Results for Cc1nnc(SCc2ccccc2)n(N)c1=O ?
D1 ag: inactive; D1 antagonist: inactive; D1 potentiator: inactive; TRHR ag: inactive; TRHR enhancer: inactive

How did CC(C)CCN(Cc1ccco1)S(=O)(=O)c1csc(C(N)=O)c1 do in these assays?
D1 ag: inactive; D1 antagonist: inactive; D1 potentiator: inactive; TRHR ag: inactive; TRHR enhancer: inactive

Results for O=C(CSc1ncccn1)n1c2c(c3ccccc31)CCCC2 ?
D1 ag: inactive; D1 antagonist: -43; D1 potentiator: inactive; TRHR ag: inactive; TRHR enhancer: inactive

Results for O=C(CSc1nc2cc(S(=O)(=O)N3CCOCC3)ccc2o1)Nc1c(F)cccc1F ?
D1 ag: inactive; D1 antagonist: -32; D1 potentiator: inactive; TRHR ag: inactive; TRHR enhancer: inactive

What do the screens show for `CCn1c(=O)n(CC2CCC(C(=O)NC(C)C)CC2)c(=O)c2sccc21` (stereo unspecified)?
D1 ag: inactive; D1 antagonist: inactive; D1 potentiator: inactive; TRHR ag: inactive; TRHR enhancer: inactive

Results for C/C(CC(=O)N1CCN(C=O)CC1)=N\NC(=O)c1ccc(Cl)cc1 ?
D1 ag: inactive; D1 antagonist: inactive; D1 potentiator: inactive; TRHR ag: inactive; TRHR enhancer: inactive

Results for COc1ccc(OC)c(NS(=O)(=O)c2cc3c(cc2Cl)N(C(C)=O)CCO3)c1 ?
D1 ag: inactive; D1 antagonist: inactive; D1 potentiator: inactive; TRHR ag: inactive; TRHR enhancer: inactive

How did CC(=O)Nc1ccc(OCC(O)Cn2cnc3ccccc32)cc1 (stereo unspecified) do in these assays?
D1 ag: inactive; D1 antagonist: inactive; D1 potentiator: inactive; TRHR ag: inactive; TRHR enhancer: inactive

What do the screens show for `N#C/C(=C\c1ccc(Sc2nc3ccccc3[nH]2)o1)c1ccccc1`?
D1 ag: inactive; D1 antagonist: -34; D1 potentiator: inactive; TRHR ag: inactive; TRHR enhancer: inactive

Results for Cc1nnnn1CC(=O)Nc1ccccc1[N+](=O)[O-] ?
D1 ag: inactive; D1 antagonist: inactive; D1 potentiator: inactive; TRHR ag: inactive; TRHR enhancer: inactive

Results for Cc1cccc(Cn2c(C)nc3ccc([N+](=O)[O-])cc3c2=O)c1 ?
D1 ag: inactive; D1 antagonist: -33; D1 potentiator: inactive; TRHR ag: inactive; TRHR enhancer: inactive

Results for COc1ccc(CCNC(=O)COC(=O)c2ccc(C)s2)cc1OC ?
D1 ag: inactive; D1 antagonist: -33; D1 potentiator: inactive; TRHR ag: inactive; TRHR enhancer: inactive

Results for CSc1cccc(N2CC(C(=O)Nc3ccccc3N3CCCC3)CC2=O)c1 (stereo unspecified) ?
D1 ag: inactive; D1 antagonist: -32; D1 potentiator: inactive; TRHR ag: inactive; TRHR enhancer: inactive

Results for Cc1ccc(-n2ncc(C(=O)NCCc3c[nH]c4ccccc34)c2C2CCN(C(=O)OC(C)(C)C)CC2)cc1C ?
D1 ag: inactive; D1 antagonist: inactive; D1 potentiator: inactive; TRHR ag: inactive; TRHR enhancer: inactive

From PubChem BioAssay
